{
  "source": "ChEMBL document CHEMBL4513216",
  "about": "“Probing the Open Global Health Chemical Diversity Library for Multistage-Active Starting Points for Next-Generation Antimalarials” (ACS Infect Dis, 2020)",
  "note": "In all, about 68,000 compounds went through this assay and about 2,700 (4%) showed an effect of 50% or more. The list comes from a sample in which strong results are over-represented; it also holds similar structures and randomly drawn compounds.",
  "data": [
    {"system": "Plasmodium berghei", "experiment": "Screen against P. berghei liver stage (PbLuc), transformed with Luciferase, at 2uM", "type": "functional, HepG2", "conditions": "tested at 2 uM", "units": {"INHIBITION": "%"}, "values": [
      {"smiles": "CCOc1ncccc1CNC(=O)c1cc(C)on1", "INHIBITION": 22.75},
      {"smiles": "CCS(=O)(=O)c1ccc(N2CCC(NC(C)=O)CC2)cc1", "INHIBITION": -0.54},
      {"smiles": "Cc1c(F)cccc1S(=O)(=O)N(C)CC(C)O", "note": "(centres undefined)", "INHIBITION": 52.38},
      {"smiles": "N#Cc1c(N)nc2c(c1-c1c[nH]nc1C1CCCCC1)COCC2", "INHIBITION": -64.94},
      {"smiles": "CCc1ncc2c(n1)CN(Cc1nnc(CC)o1)CC2", "INHIBITION": 9.18},
      {"smiles": "CCc1ccc(CN(C)Cc2nc(COc3ccccc3)no2)nc1", "INHIBITION": 64.2},
      {"smiles": "O=C(NC1CC1)c1cc(NC(=O)N2CCSCC2)ccc1Cl", "INHIBITION": 31.51},
      {"smiles": "Cc1ccc(CN2CC[C@@H]3O[C@@H](C(=O)N4CCN(C)CC4)C[C@@H]32)cc1", "INHIBITION": 41.55},
      {"smiles": "CC(=O)c1cc(CC(=O)NCc2cccc(F)c2F)cs1", "INHIBITION": 36.26},
      {"smiles": "CC(C)c1cccc(N2CCCC3(CCC(=O)N(C4CC4)C3)C2)n1", "note": "(centres undefined)", "INHIBITION": -90.99},
      {"smiles": "O=C(O)CCn1ccc(=O)c2cc(F)ccc21", "INHIBITION": 55.73},
      {"smiles": "COCc1ncc(CN2CC[C@@](O)(COC)C(C)(C)C2)cn1", "INHIBITION": -20.75},
      {"smiles": "O=C1CCSCC(C(=O)N2CCCCC2)N1", "note": "(centres undefined)", "INHIBITION": 39.58},
      {"smiles": "Cc1cc(C(=O)N2C[C@H](C(C)C)[C@@H](N(C)C)C2)cs1", "INHIBITION": 68.66},
      {"smiles": "OCCn1nccc1C1CCN(CCOc2cccc(F)c2)CC1", "INHIBITION": 53.98},
      {"smiles": "N#Cc1cccnc1NCCc1cc(F)cc2c1OCOC2", "INHIBITION": 4.68},
      {"smiles": "Cc1cnc(CN(Cc2ccc(Cl)s2)C2CCN(C)C2)o1", "note": "(centres undefined)", "INHIBITION": 14.83},
      {"smiles": "Cn1cccc1C(=O)N1CCCN(CCCc2ccccc2)CC1", "INHIBITION": -25.8},
      {"smiles": "CCOC(=O)c1n[nH]cc1CN1CCOC(Cc2ccccc2)C1", "note": "(centres undefined)", "INHIBITION": -30.18},
      {"smiles": "N#CC1(C(=O)N2CCN(Cc3cscn3)CC2)CCCCC1", "INHIBITION": 52.17},
      {"smiles": "Cn1ccc(CN2CCC(NC(=O)NC3CCCCC3)CC2)cc1=O", "INHIBITION": 54.85},
      {"smiles": "CCNc1nc2c(s1)C(=O)CN(C(=O)NCc1ccccc1)C2", "INHIBITION": 52.01},
      {"smiles": "CN1CCN(CCn2cnc3c(F)cccc3c2=O)CC1", "INHIBITION": 30.42},
      {"smiles": "Cn1cnnc1CNC(=O)C1CCCN(Cc2ccccc2)C1", "note": "(centres undefined)", "INHIBITION": 6.33},
      {"smiles": "Cc1nccn1C1CCCN(C(=O)c2ccc(N(C)C)nn2)C1", "note": "(centres undefined)", "INHIBITION": 19.35},
      {"smiles": "Cc1nc(CN2CCCC(c3nccs3)C2)cs1", "note": "(centres undefined)", "INHIBITION": -33.32},
      {"smiles": "Cc1cnn(C2CN(CC(=O)NCCc3ccsc3)C2)c1", "INHIBITION": -21.39},
      {"smiles": "COC1CCN(CCNC(=O)NC(C)c2cccc(Cl)c2)CC1", "note": "(centres undefined)", "INHIBITION": -23.58},
      {"smiles": "Cc1cccc(CN2CCC3(CCN(c4ccccn4)C3)C2=O)c1", "note": "(centres undefined)", "INHIBITION": 17.39},
      {"smiles": "Cn1cccc1CN1CCC2(CC1)CN(c1ccccc1)C(=O)CO2", "INHIBITION": 40.64},
      {"smiles": "CN1CCN(c2cccc(Cl)c2CNCCS(C)(=O)=O)CC1", "INHIBITION": 4.42},
      {"smiles": "O=C(NCc1ccccc1)c1nc2c(o1)CN(C(=O)c1cccnc1)C2", "INHIBITION": 36.75},
      {"smiles": "CC(C)N(CC(N)=O)C(=O)c1cnc(-c2ccc3c(c2)OCO3)s1", "INHIBITION": 75.8},
      {"smiles": "CCc1nc(CC2CN(c3ncnc4nc(C)cc(C)c34)CCO2)no1", "note": "(centres undefined)", "INHIBITION": 5.1},
      {"smiles": "O=C(C1CCCC1)N1CCOC(c2nc(-c3ncccn3)no2)C1", "note": "(centres undefined)", "INHIBITION": 22.81},
      {"smiles": "NC(=O)NC(=O)C(c1ccccc1)N1CCN(Cc2ccccc2)CC1", "note": "(centres undefined)", "INHIBITION": 16.8},
      {"smiles": "Cc1cc(CN(C)C2CCCN(Cc3noc(C)n3)C2)on1", "note": "(centres undefined)", "INHIBITION": -2.71},
      {"smiles": "CN1CCC(N(CCc2ccccc2)C(=O)COCC2CCCO2)CC1", "note": "(centres undefined)", "INHIBITION": 42.79},
      {"smiles": "O=C(NCCc1cc(N2CCOCC2)nc(NC2CC2)n1)C1CC1", "INHIBITION": 38.45},
      {"smiles": "CCCN1CCN(c2nc(N)nc3c2nc(C)n3C)CC1", "INHIBITION": 9.85},
      {"smiles": "Cc1nc(C2CCCN2CC(=O)N2CCc3ccccc32)no1", "note": "(centres undefined)", "INHIBITION": 47.93},
      {"smiles": "O=C(NCc1noc(C2CCCO2)n1)c1cn2ccsc2n1", "note": "(centres undefined)", "INHIBITION": 22.09},
      {"smiles": "Cc1nc(C2CCCN(C(=O)c3cccc4c3OCO4)C2)sc1C", "note": "(centres undefined)", "INHIBITION": 7.71},
      {"smiles": "Cc1c(C(=O)O)nnn1-c1cccc2cccnc12", "INHIBITION": -58.01},
      {"smiles": "O=C(CCc1ccc(C(F)(F)F)cc1)N1CCCS1(=O)=O", "INHIBITION": -24.72},
      {"smiles": "CNC(=O)c1cccnc1NCc1ccc(Cn2ccnc2)cc1", "INHIBITION": 71.57},
      {"smiles": "COC(=O)NCC(=O)N1CCCn2nc(CN3CC[C@H](F)C3)cc2C1", "INHIBITION": 52.85},
      {"smiles": "CN(C)S(=O)(=O)N1C[C@H]2CC[C@@H](C1)N(Cc1ccc3nsnc3c1)C2", "INHIBITION": 22.22},
      {"smiles": "COc1ccc(CC(C)(O)CNC(=O)NCc2cccs2)cc1", "note": "(centres undefined)", "INHIBITION": 45.62},
      {"smiles": "CC(C)N1CCOC[C@H]1c1nc(-c2ccncc2)c[nH]1", "INHIBITION": 54.56},
      {"smiles": "CCNc1ncc(C(=O)NCc2cccc(OC(F)(F)F)c2)cn1", "INHIBITION": -15.83},
      {"smiles": "O=C(CC1CCc2ccccc21)NC1(C(=O)O)CCOCC1", "note": "(centres undefined)", "INHIBITION": 0.54},
      {"smiles": "Cc1cc(C[C@@H]2COC[C@H]2NCc2ccc(Cl)c(Cl)c2)on1", "INHIBITION": -44.61},
      {"smiles": "CCN1CC2(CC1=O)CN(Cc1ccccn1)CCN(C(C)=O)C2", "note": "(centres undefined)", "INHIBITION": 28.2}
    ]}
  ]
}
